Experimental findings from PubChem BioAssay (EPA / NIEHS) are described below.

Records with an inconclusive call do not appear. Active and inactive are the calls of the source. The calls were made as follows, unless noted: active = hit-call score of the fitted dose curve at least 0.9, where 1 is the maximum; inconclusive = response in the unintended direction; inactive = score below 0.9.

The term AC50 denotes the concentration giving half of the maximal activity seen.

Test [1] in a line: Tanguay_ZF_120hpf_JAW_legacy: (Legacy) Oregon State University Tanguay Lab 120 Hour Post-fertilization zebrafish Assay for Jaw Malformation (AID 2283638).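 As to AC50: active means more embryos with jaw malformation than DMSO controls.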 Summed up: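 Binary jaw-malformation call at 120 hpf by brightfield microscopy. Embryos (Tropical 5D strain, chorion removed at 4 hpf) were dosed statically at 6 hpf, one per well, at 28C with 0.64% DMSO. Embryos that died were not scored.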

The nature of test [2]: Tanguay_ZF_120hpf_OTIC_legacy: (Legacy) Oregon State University Tanguay Lab 120 Hour Post-fertilization zebrafish Assay for Otic Vesicle Malformation (AID 2283639). Summed up: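 Binary scoring of otic vesicle defects at 120 hpf in zebrafish (Tropical 5D) held under static exposure at 28C, sealed and shaded, with final DMSO 0.64%. Embryos dying by 24 or 120 hpf excluded; fitted positively against DMSO.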

A short description of test [3]: Tanguay_ZF_120hpf_PE_legacy: (Legacy) Oregon State University Tanguay Lab 120 Hour Post-fertilization zebrafish Assay for Pericardial Edema (AID 2283640).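 As to AC50: potency for increased incidence of pericardial edema versus DMSO baseline.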 Put shortly:
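Scoring was binary, by brightfield microscopy at 120 hpf, and skipped where mortality occurred. Wild-type embryos were kept under sealed, foil-covered static exposure at 28C in 0.64% (vol/vol) DMSO.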

A short description of test [4]: Tanguay_ZF_120hpf_BRAI_legacy: (Legacy) Oregon State University Tanguay Lab 120 Hour Post-fertilization zebrafish Assay for Brain Malformation (AID 2283641). Put shortly: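 Binary brightfield scoring of brain malformation at 120 hpf in Tropical 5D larvae held under static exposure at 28C (0.64% v/v DMSO), non-mortality endpoints skipped if dead. Positive control: 5uM trimethyltin chloride; fit versus DMSO.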

Test [5] is described as follows: Tanguay_ZF_120hpf_PIG_legacy: (Legacy) Oregon State University Tanguay Lab 120 Hour Post-fertilization zebrafish Assay for Pigmentation Malformation (AID 2283650). Put shortly:
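Brightfield scoring of pigmentation malformation at 120 hpf, recorded as binary present/absent per larva. Exposure: dechorionated 5D wild-type embryos, one per well, static from 6 hpf at 28C, final DMSO 0.64% (vol/vol). Dead embryos not scored.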

Test [6] can be described thus: Tanguay_ZF_120hpf_CIRC_legacy: (Legacy) Oregon State University Tanguay Lab 120 Hour Post-fertilization zebrafish Assay for Circulatory Malformation (AID 2283651). Put shortly:
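Binary circulatory malformation call at 120 hpf by brightfield imaging of zebrafish larvae; chorion removed at 4 hpf, static exposure from 6 hpf in sealed dark plates at 28C, final DMSO 0.64%; non-mortality endpoints skipped if embryo died.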

Read-out in test [7]: solute carrier (SLC22A6), SLC22A6 (gene 9356)
The test is described as follows: LTEA_HepaRG_SLC22A6: Life Technologies and Expression Analysis (LTEA) Assay for solute carrier (SLC22A6) using HepaRG (AID 2283653; active = hit-call score of the fitted dose curve at least 0.9, where 1 is the maximum; inactive = score below 0.9). The conditions noted are these: mRNA level, 48 h; actives raise or lower the signal. Summed up: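 SLC22A6 transcript was measured by TaqMan qRT-PCR, normalized to three housekeeping genes, after 48 h duplicate exposure of HepaRG cells (100 uM top, half-log steps, 0.5% DMSO); bidirectional fit against vehicle.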

A short description of test [8]: Tanguay_ZF_120hpf_SWIM_legacy: (Legacy) Oregon State University Tanguay Lab 120 Hour Post-fertilization zebrafish Assay for Swim Bladder Malformation (AID 2283654).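 Also: swim bladder malformation in each larva scored yes or no under brightfield.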 Summed up: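 Tropical 5D embryos dechorionated at 4 hpf; 1 embryo/well from 6 hpf; static, sealed, dark exposure at 28C until 120 hpf; final DMSO 0.64%; 5uM trimethyltin chloride positive control; swim bladder defect recorded yes/no; dead embryos not scored.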

Test [9] in a line: Tanguay_ZF_120hpf_NC_legacy: (Legacy) Oregon State University Tanguay Lab 120 Hour Post-fertilization zebrafish Assay for Notochord and Tail Malformation (AID 2283656). Summed up: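 Binary scoring of notochord distortion by brightfield microscopy; embryos dying were not scored. Wild-type Tropical 5D embryos, chorion removed, exposed singly and statically from 6 to 120 hpf, 28C, sealed, 0.64% DMSO.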

Read-out in test [10]: matrix metalloproteinase-1 (MMP1), MMP1 (gene 4312)
Kind of test: LTEA_HepaRG_MMP1: Life Technologies and Expression Analysis (LTEA) Assay for matrix metalloproteinase-1 (MMP1) using HepaRG (AID 2283658; active = hit-call score of the fitted dose curve at least 0.9, where 1 is the maximum; inactive = score below 0.9). The conditions noted are these: mRNA level, 48 h; actives raise or lower the signal. Summed up:
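qRT-PCR (TaqMan, Fluidigm arrays) of MMP1 transcript, normalized against three housekeeping genes and fitted in both directions relative to 0.5% DMSO vehicle. Human HepaRG cultures received duplicate 48 h exposures across 8 points, highest 100 uM with half-log steps.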

Read-out in test [11]: Broad substrate specificity ATP-binding cassette transporter ABCG2 (Homo sapiens) (UniProt Q9UNQ0)
The test is described as follows: CLD_ABCG2_6hr: CellzDirect (CLD) Gene Expression Assay for ABC Transporter (ABCG2) at 6 hours (AID 2283660). Put shortly: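 ABCG2 mRNA induction measured by qNPA chemiluminescence in human primary hepatocyte cultures, 6 h post-dose. Chemicals tested at several concentrations against a 0.2% DMSO vehicle; positive-direction fit relative to DMSO.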

Test [12] is described as follows: Tanguay_ZF_120hpf_PFIN_legacy: (Legacy) Oregon State University Tanguay Lab 120 Hour Post-fertilization zebrafish Assay for Pectoral Fin Malformation (AID 2283648).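 Also: each larva judged yes or no for fin defect by brightfield with dead larvae skipped.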 Put shortly: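 Binary pectoral fin malformation call at 120 hpf by brightfield microscopy; 5D wild-type zebrafish, chorion removed at 4 hpf, one embryo per well from 6 hpf, static exposure at 28C; DMSO (0.64% final) as baseline.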

Test [13] is described as follows: Tanguay_ZF_120hpf_CFIN_legacy: (Legacy) Oregon State University Tanguay Lab 120 Hour Post-fertilization zebrafish Assay for Caudal Fin Malformation (AID 2283649). Summed up:
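Binary brightfield scoring of caudal fin defects at 120 hpf after static, light-shielded exposure at 28C from 6 hpf. Tropical 5D embryos, chorion removed with pronase at 4 hpf, final DMSO 0.64%.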

Test [14] can be described thus: Tanguay_ZF_120hpf_TRUN_legacy: (Legacy) Oregon State University Tanguay Lab 120 Hour Post-fertilization zebrafish Assay for Truncated Body (AID 2283655). Put shortly: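 Binary presence/absence of truncated body is recorded at 120 hpf by brightfield, with non-mortality endpoints skipped after death. Exposure is static from 6 hpf in sealed dark plates at 28C, using dechorionated wild-type zebrafish, 0.64% DMSO.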

Read-out in test [15]: xenobiotic metabolism (CYP1A2), CYP1A2 (gene 1544)
Kind of test: CLD_CYP1A2_6hr: CellzDirect (CLD) Gene Expression Assay for xenobiotic metabolism (CYP1A2) at 6 hours (AID 2283663).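 As to AC50: potency is for induction meaning a rise in mRNA above DMSO.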 Put shortly: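 mRNA levels quantified by quantitative nuclease protection assay with chemiluminescence, 6 h after dosing human primary hepatocyte cultures (two donors) across several concentrations, vehicle 0.2% DMSO. Induction fitted upward versus DMSO; phase-contrast cytotoxicity annotated.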

Read-out in test [16]: ABC Transporter (ABCB1), ABCB1 (gene 5243)
The test is described as follows: CLD_ABCB1_6hr: CellzDirect (CLD) Gene Expression Assay for ABC Transporter (ABCB1) at 6 hours (AID 2283659).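 Also: hits raise ABCB1 transcript above the DMSO vehicle baseline.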 Put shortly:
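ABCB1 transcript measured by quantitative nuclease protection assay, chemiluminescent read-out, 6 h after dosing human hepatocyte cultures (0.2% DMSO vehicle, daily redosing). Activity fitted as increase over DMSO baseline; cytotoxicity flagged by phase-contrast morphology.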

Test [17] deals with Thyroperoxidase (TPO), gene 54314. Kind of test: CCTE_Simmons_AUR_rTPO: CCTE's Amplex UltraRed Assay for Thyroperoxidase (TPO) Inhibition, Simmons Lab (AID 2283662).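 Also: potency for loss of signal meaning inhibition of peroxidase activity.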 Put shortly: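 Rat thyroid microsomes (5 ug protein) with 25 uM Amplex UltraRed and 300 uM H2O2 in 200 mM phosphate buffer, 30 min at 37C in dark; fluorescence 544/590 nm. Eight concentrations, 5 nM–87.5 uM final, 0.5% DMSO, triplicate biological replicates.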

A short description of test [18]: Tanguay_ZF_120hpf_SOMI_legacy: (Legacy) Oregon State University Tanguay Lab 120 Hour Post-fertilization zebrafish Assay for Somite Malformation (AID 2283647). Summed up:
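Binary somite-defect scoring at 120 hpf, omitted for embryos that died, in wild-type (Tropical 5D) zebrafish with chorion removed by pronase at 4 hpf; static exposure began 6 hpf, single embryos per well, 28C, 0.64% DMSO; fitted positive versus DMSO.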

Read-out in test [19]: xenobiotic metabolism (CYP1A1), CYP1A1 (gene 1543)
The test is described as follows: CLD_CYP1A1_6hr: CellzDirect (CLD) Gene Expression Assay for xenobiotic metabolism (CYP1A1) at 6 hours (AID 2283661). Put shortly:
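Read-out 6 h post-dose: qNPA chemiluminescent quantitation of transcript induction against 0.2% DMSO. Cells were cultured primary human hepatocytes from two separate donor preparations; phase-contrast morphology annotated apparent cytotoxicity.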

Sequence of Broad substrate specificity ATP-binding cassette transporter ABCG2 (Homo sapiens) (Q9UNQ0 whole entry, looked up): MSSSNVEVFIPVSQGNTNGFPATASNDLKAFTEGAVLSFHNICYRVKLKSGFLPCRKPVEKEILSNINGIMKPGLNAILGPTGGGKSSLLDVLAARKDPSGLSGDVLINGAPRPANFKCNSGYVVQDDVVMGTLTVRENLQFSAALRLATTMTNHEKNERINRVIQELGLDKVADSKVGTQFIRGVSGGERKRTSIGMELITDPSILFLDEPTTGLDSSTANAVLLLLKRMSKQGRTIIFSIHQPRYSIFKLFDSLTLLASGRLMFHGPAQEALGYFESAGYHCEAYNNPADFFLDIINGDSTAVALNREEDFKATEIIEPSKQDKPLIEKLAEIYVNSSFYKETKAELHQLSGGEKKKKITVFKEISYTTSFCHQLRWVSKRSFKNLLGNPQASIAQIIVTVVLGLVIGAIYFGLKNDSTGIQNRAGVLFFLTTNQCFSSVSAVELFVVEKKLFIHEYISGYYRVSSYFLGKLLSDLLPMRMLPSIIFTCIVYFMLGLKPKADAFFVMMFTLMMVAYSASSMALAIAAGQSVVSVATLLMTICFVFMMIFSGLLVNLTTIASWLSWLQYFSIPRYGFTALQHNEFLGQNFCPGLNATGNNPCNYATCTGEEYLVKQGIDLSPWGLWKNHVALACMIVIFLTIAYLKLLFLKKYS

In the case of `CCc1cccc(CC)c1N(COC)C(=O)CCl`, the compound was called inactive in [1], in [2], in test [3], in [4], in test [5] and in [6]. Besides, the compound was classed as inactive in test [7], in [8], in test [9], in test [10] and in test [11].

With `Cc1cc(C2CC2)nc(Nc2ccccc2)n1`, the outcome in [1], in [2], in test [3], in [12], in test [13] and in test [6] was inactive. The call in test [8], in test [14] and in [11] was inactive. Further, in [15], the AC50 is 1.99 µM (active).

As to `CCCCN(CC)c1c([N+](=O)[O-])cc(C(F)(F)F)cc1[N+](=O)[O-]`, the compound was classed as inactive in test [1], in [2], in [3], in test [12], in [13] and in [6]. In addition, the result in test [7], in test [8], in test [9], in [10], in test [16] and in [11] was inactive. In [15], the compound was called inactive.

For the compound `CCC(=O)Nc1ccc(Cl)c(Cl)c1`, the call in test [1], in test [2], in test [3], in test [4], in test [13] and in test [5] was inactive. The compound was classed as inactive in [6], in [8] and in [9]. In [17], the AC50 is 36 µM (active).

In the case of `CCOP(=O)(OCC)Oc1cc(C)nc(C(C)C)n1`, the outcome in test [1], in test [2], in [3], in test [4], in [13] and in [5] was inactive. The result in test [6], in [8], in test [14], in test [9] and in test [11] was inactive.

On to `CC(C)[C@H](C(=O)O[C@H](C#N)c1cccc(Oc2ccccc2)c1)c1ccc(Cl)cc1`, for which the AC50 was 5.13 µM (active) in test [1]; 5.21 µM (active) in [3]; 4.07 µM (active) in test [4]; 1.15 µM (active) in test [18]; 4.25 µM (active) in test [8]. In addition, the compound was classed as inactive in test [2], in [13], in test [5], in test [6], in [9] and in test [16]. For the same compound, the call in test [11] was inactive.

Consider `COc1cccc(C(=O)NN(C(=O)c2cc(C)cc(C)c2)C(C)(C)C)c1C`, for which the compound was called inactive in [1], in test [2], in [3], in [18], in test [5] and in [6]. Also, the compound was called inactive in test [8], in [9] and in test [11].

For `C=C(C)[C@H]1Cc2c(ccc3c2O[C@@H]2COc4cc(OC)c(OC)cc4[C@@H]2C3=O)O1`, the outcome in test [1], in test [2], in [3], in test [18], in test [12] and in test [13] was inactive. In addition, the compound was classed as inactive in test [5], in [6], in test [8], in [14] and in [9]. The AC50 in test [17] was 26.5 µM (active).

As to `CCOP(=S)(OCC)OC(Cl)C(Cl)(Cl)Cl` (stereo not drawn), the call in [1], in test [2], in test [3], in test [4], in test [13] and in [5] was inactive. Moreover, the compound was called inactive in test [9], in test [19] and in test [15]. Besides, the AC50 in test [17] was 3.97 µM (active).
